Source: PubChem BioAssay
HT1080 IDH1KD tx: qHTS for induction of synthetic lethality in tumor cells producing 2HG: qHTS for the HT-1080-IDH1KD cell line. HT-1080 IDH1 knockdown viability, ATP luminescence, 48 h. Potency, µM (titrated, usually from 46.1 µM), inactives show top-dose activity, negative = toxicity, hits mostly cytotoxic. actives 2% (n = 360,000). AID 686971, 2013;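 further: potency means the concentration at half of the fitted maximal effect; 0% = DMSO wells and -100% = cell-free medium wells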
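After a 2 h attachment period, IDH1KD HT-1080 cells took pin-transferred compound for 48 h at 37 °C; ATP-based luminescence after 10 min room-temperature reagent incubation reported viability.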
TDP1 cell noCPT: qHTS for Inhibitors of human tyrosyl-DNA phosphodiesterase 1 (TDP1): qHTS in cells in absence of CPT | DT40 Tdp1-/- hTDP1 cells, no CPT, ATP luminescence, 48 h | Potency, µM (titrated, usually from 46.2 µM), for inactives: at the top dose activity change, negative = growth inhibition, most hits filed as inhibitors | actives 15% (n = 420,000); further: potency means the concentration at half of the fitted maximal effect; nearly all actives have a fitted effect of over 55% in size
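Growth of hTDP1-complemented DT40 Tdp1-knockout cells is measured by ATP luminescence after at least 48 hr compound exposure at 37 °C, with DMSO substituting for the 20 nM CPT used in the parallel screen.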
uPA surface inh: qHTS for Inhibitors of Cell Surface uPA Generation; cell surface uPA generation assay, qHTS; Potency, µM (titrated, usually from 38.3 µM), inactives show top-dose activity change, negative = inhibition, most hits filed as inhibitors; actives 0.31% (n = 330,000); AID 540303, 2011; active means well fitted inhibition curve with a large enough effect; inconclusive means small, poorly fitted or top-dose-only effect; inactive means no such curve, though single readings can be large or run the other way; tested in mouse RAW 264.7 cells; further: potency means the concentration at half of the fitted maximal effect; nearly all actives have a fitted effect of over 55% in size
HT1080-NT tox: qHTS for induction of synthetic lethality in tumor cells producing 2HG: qHTS for the HT-1080-NT fibrosarcoma cell line | HT-1080-NT fibrosarcoma viability, CellTiter-Glo ATP luminescence, 48 h | Potency, µM (series often up to 46.1 µM), for inactives: at the top dose activity, negative = less viability, most hits filed as cytotoxic | actives 1.6% (n = 360,000) | AID 686970, 2013;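 further: NT is the 2HG producing partner of a matched IDH1 knockdown line; potency means the concentration at half of the fitted maximal effect; 0% = DMSO-treated cells and -100% = media-only wells without cells; nearly all actives have a fitted effect of over 55% in size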
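750 cells/well, RPMI + 5% FBS; 2 h settle, compound pin-transfer, 48 h at 37 degrees C. CellTiter-Glo 10 min RT, luminescence. Normalized to DMSO and media-only wells.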
IL1B secr inh: qHTS for Inhibitors of Inflammasome Signaling: IL-1-beta AlphaLISA Primary Screen; THP-1 LPS/ATP IL-1B secretion, AlphaLISA, 16 h; hits give low values; activity change, % at 57.5 µM; actives 4.7% (n = 360,000); in the data active means activity change below about -50%; inconclusive means mostly about -30% to -49%
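THP-1 cells pretreated 1 hr with compounds (up to 57.5 uM final), then stimulated with LPS (250 ng/mL final) plus ATP (1.25 mM final); secreted IL-1B measured by AlphaLISA after 16 hr, decreased signal indicating inhibition.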
DT40 TDP1 CPT: qHTS for Inhibitors of human tyrosyl-DNA phosphodiesterase 1 (TDP1): qHTS in cells in presence of CPT; chicken DT40 Tdp1-/-;hTDP1 cells + 20 nM CPT, ATP luminescence, 48 h; actives 12% (n = 420,000); AID 686979, 2013; Potency, µM (doses to about 46.2 µM), inactives show top-dose activity change, negative = growth inhibition, hits mostly inhibitors; further: potency means the concentration at half of the fitted maximal effect; nearly all actives have a fitted effect of over 55% in size
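Cell growth measured by CellTiter-Glo luminescence after a minimum 48 h, 37 C compound exposure with 20 nM CPT in Tdp1-knockout DT40 cells stably expressing hTDP1, seeded 400/well; qHTS titration format.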
The depositor's hits bear a star; ? = inconclusive; . = not tested or not shown; ! = a repeat was not active. An excerpt weighted towards active compounds, which were near 19% of everything screened. Unless noted, the call rests on the fitted dose curve; in most records, active means well fitted curve in the direction sought with a large enough effect; inconclusive means small, poorly fitted or top-dose-only effect, or another doubt; inactive means no such curve, though single readings can be large; an effect the other way counts as inactive or inconclusive. Unless noted, on the % scale 0 is the no-effect control and ±100 the full control effect.

SMILES | HT1080 IDH1KD tx | TDP1 cell noCPT | uPA surface inh | HT1080-NT tox | IL1B secr inh | DT40 TDP1 CPT
CCN(c1ccccc1)S(=O)(=O)c1ccc(OC)c(NC(=O)c2cc(F)c(F)c(F)c2F)c1 | -2% | -17% | -3% | 0% | -8 | -25%
CCCn1c(=O)c2sccc2n2c(CCCC(=O)N3CCN(c4cccc(Cl)c4)CC3)nnc12 | . | 12µM* | . | . | . | ?
CCCCCCc1cc2cc(C(=O)NCc3ccccc3)c(=N)oc2cc1O | -2% | ? | 3% | 9% | -17 | ?
c1ccc(CN(Cc2cccs2)C(c2cccs2)c2nnnn2C2CCCC2)cc1 (stereo not drawn) | -15% | 18µM* | -3% | -16% | -6 | ?
COCC(=O)Nc1sc2c(c1C(=O)OC)CCCC2 | 9% | -24% | 2% | 0% | 2 | 4%
N#Cc1ccccc1S(=O)(=O)N1CCN(C(=O)CN(Cc2ccco2)Cc2cccs2)CC1 | -2% | 16µM* | . | -5% | -17 | ?
O=C(CSc1ccccc1C(=O)O)NC1CCCCCCC1 | 13% | 0% | 3% | 6% | 11 | 1%
CCCCCCNC(=O)O[C@@]12CN(S(=O)(=O)c3ccc(C)cc3)C[C@]1(O)Cn1c(=O)n(CCCCCC)c(=O)n1C2 | -6% | ? | . | 8% | -8 | 0%
Cc1nn(-c2ccccc2)c(C)c1NC(=O)COc1ccc2ccccc2c1 | ? | 18µM* | . | -25% | -5 | 16µM*
CCc1cccc(NC(=O)Cn2nc3c4cc(F)ccc4n(Cc4cccc(C)c4)cc-3c2=O)c1 | . | -6% | . | . | . | -4%
CCCCCOC(=O)c1ccc(OC(=O)c2sc3ncn(Cc4cccc(F)c4)c(=O)c3c2C)cc1 | . | -22% | . | . | . | -10%
Cc1[nH]c2ccccc2c1CCN(Cc1cccnc1)C(=S)Nc1cccc(F)c1 | -13% | ? | -1% | -26% | -70* | ?
O=C(NCc1nnc(SCC(=O)N2CCC(Cc3ccccc3)CC2)o1)c1ccccc1F | -5% | 16µM* | -12% | -15% | 1 | ?
Cc1cccc(-c2c3c(=O)n(C)c(=O)n(C)c3cn2-c2cc(N)c(Cl)cc2Cl)c1 | . | 3.7µM* | . | . | . | 5.8µM*
COc1ccc(-n2nc(C(=O)N3CCN(c4cccc(C)c4)C(C)C3)c3c4ccccc4n(C)c3c2=O)cc1 (stereo not drawn) | . | ? | . | . | . | -11%
COc1ccc(Cn2c(-c3ccco3)nc3oc4cc(OC)ccc4c(=O)c3c2=O)cc1 | 13% | 16µM* | 0% | 14% | 0 | ?
